Drawing on PubChem BioAssay (NCI), this text covers growth for eight compounds.

Common to all, as to assay: NCI-60 one-dose screen, 48 h (100 = growth as untreated, 0 = no growth, -100 = all killed)
Common to all, as to conditions: 10 µM unless noted

Assay [1] concerns NCI-H23 lung.
In assay [2] the test system is NCI-H226 lung.
Assay [3] deals with NCI-H322M lung.
Assay [4] has as its system HOP-62 NSCLC.
The test system of assay [5] is NCI-H460 lung.
Assay [6] has as its system 786-0 renal.
Assay [7] deals with DU-145 prostate.
Assay [8] has as its system MDA-MB-231 breast.
For assay [9], the system named is SF-268 CNS.
The subject of assay [10] is SF-539 CNS.
The test system of assay [11] is M14 melanoma.
For assay [12], the system named is SNB-19 CNS.
The subject of assay [13] is U251 CNS.
Assay [14] deals with SN12C renal.
For assay [15], the system named is UO-31 renal.
For assay [16], the system named is SK-OV-3 ovarian.
The test system of assay [17] is MDA-MB-435 melanoma.
The test system of assay [18] is SW-620 colon.
For assay [19], the system named is HCT-116 colon.
Assay [20] relates to KM12 colon.

This is part of a sample that, as a whole, favours compounds with a hit. Of some 83,000 tested, about 20% had one in any assay.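 Results are percent growth after 48 hours of single-concentration exposure. 100 means growth as in untreated cells, lower positive values show inhibition; negative values down to -100 show cell death.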 Unmarked numbers belong to inactive results. Active and inactive are the calls of the source. How the source made its calls: active means growth percent below 10; inactive means the rest.

Take `O=C(CCl)NCNC(=O)CCl`: the growth in [1] is 97.8%; in assay [2] it was 112%; in assay [3], 100%; in assay [4], 97.2%; in [5], 103%; in [6], 107%. Also, the growth in assay [7] was 103%; in [8], 99.7%; in assay [9], 98.1%; in [10], 101%; in assay [11], 91.5%; in assay [12], 108%. For the same compound, the growth in [13] is 87.9%; in assay [14], 97.7%; in assay [15], 93.5%; in assay [16] it was 98.8%; in [17] it was 93.9%; in [18], 100%. Besides, the figures for the growth in assay [19] and in assay [20] were 92.1% and 104%, respectively.
As to `N#C[Se]CCCNS(=O)(=O)C1CC2C=CC1C2` (centres undefined), the growth in [1] is -37.5% (active); in assay [2], -66.5% (active); in assay [3], -19.9% (active); in assay [4] it was -71.6% (active); in assay [5] it was -18.3% (active); in [6], -87.4% (active). Moreover, the growth was -68% (active) in [7]; -71.8% (active) in [8]; -55.7% (active) in [9]; -77.9% (active) in assay [10]; -47.9% (active) in assay [11]; -42.3% (active) in [12]. Besides, the growth was -76.6% (active) in assay [13]; -25.6% (active) in assay [14]; -98.7% (active) in assay [15]; -36.4% (active) in [16]; -41.2% (active) in assay [17]; 1.26% (active) in assay [18]. The growth in assay [19] is -31.9% (active); in assay [20], -5.35% (active).
Take `COc1cccc2c1C(=O)c1c(O)c3c(c(O)c1C2=O)CC(O)(/C(C)=N/NC(=O)CCC(=O)N/N=C(\C)C1(O)Cc2c(O)c4c(c(O)c2C(OC2CC(N)C(O)C(C)O2)C1)C(=O)c1c(OC)cccc1C4=O)CC3OC1CC(N)C(O)C(C)O1` (centres undefined): the growth is -44.8% [5 µM] (active) in [1]; -68.1% [5 µM] (active) in assay [2]; -31.6% [5 µM] (active) in assay [3]; -31.3% [5 µM] (active) in assay [4]; -44.3% [5 µM] (active) in [5]; -14.4% [5 µM] (active) in [6]. Also, the growth in [7] was -30.5% [5 µM] (active); in assay [8] it was 8.46% [5 µM] (active); in [9], -17.3% [5 µM] (active); in assay [10], -39.2% [5 µM] (active); in [11], -55.7% [5 µM] (active); in assay [12], -20.9% [5 µM] (active). Also, the growth is -27% [5 µM] (active) in [13]; -5.24% [5 µM] (active) in assay [14]; -7.96% [5 µM] (active) in assay [15]; -31.4% [5 µM] (active) in assay [16]; -85.2% [5 µM] (active) in assay [17]; -23.5% [5 µM] (active) in assay [18]. The growth in assay [19] is -31.5% [5 µM] (active); in assay [20], -29.8% [5 µM] (active).
Consider `S=P(Nc1ccccc1)(Nc1ccccc1)c1ccccc1`, for which the growth was 92.5% in [1]; 112% in [2]; 107% in [3]; 90.7% in assay [4]; 103% in assay [5]; 94.6% in [6]. For the same compound, the growth is 122% in assay [7]; 90% in [8]; 90.8% in assay [9]; 95.8% in assay [10]; 97.7% in assay [11]; 85.3% in assay [12]. For the same compound, the growth in [13] is 92.1%; in [14], 104%; in assay [15], 87.7%; in assay [16] it was 108%; in [17], 101%; in assay [18], 103%. The growth in assay [19] is 81.1%; in assay [20], 102%.
With `CCOCC1(CCc2ccccc2)C(=O)NC(=S)NC1=O`, the growth is 94% in assay [1]; 106% in [2]; 114% in assay [3]; 104% in assay [4]; 113% in assay [5]; 102% in [6]. Besides, the growth in [7] is 109%; in [8] it was 100%; in assay [9] it was 102%; in [10], 99.9%; in assay [11] it was 105%; in assay [12], 105%. Moreover, the growth is 101% in assay [13]; 100% in assay [14]; 84% in assay [15]; 112% in assay [16]; 108% in assay [17]; 109% in assay [18]. Moreover, the growth in [19] is 101%; in assay [20], 110%.
As to `O=c1cc[nH]c(=O)o1`, the growth in assay [1] is 105%; in assay [2] it was 98.4%; in [3] it was 105%; in assay [4], 102%; in assay [5], 106%; in assay [6], 98.7%. In addition, the growth in assay [7] was 104%; in [8], 117%; in assay [9] it was 99.9%; in assay [10] it was 104%; in assay [11] it was 103%; in assay [12] it was 108%. The growth in assay [13] was 102%; in assay [14] it was 105%; in [15], 93.6%; in assay [16], 102%; in [17], 111%; in assay [18], 107%. In addition, the growth in [19] is 98.1%; in assay [20] it was 103%.
On to `CC(C)N=C(NC(C)C)N1CC1`, for which the growth in [1] is 113%; in assay [2], 108%; in assay [3], 118%; in assay [4], 108%; in [5], 116%; in [6] it was 116%. Also, the growth was 122% in assay [7]; 96.9% in assay [8]; 108% in assay [9]; 103% in assay [10]; 128% in assay [11]; 115% in assay [12]. In addition, the growth in assay [13] was 105%; in [14], 111%; in [15] it was 113%; in [16] it was 115%; in [17], 103%; in assay [18], 110%. Further, the growth in assay [19] is 111%; in assay [20], 110%.
As to `CC[C@@H](C)/C=C(C)/C=C/C(=O)c1c(O)c(-c2ccc(O)cc2)cn(O)c1=O`, the growth in assay [1] was 19.6%; in assay [2], -1.76% (active); in [3], 22.5%; in assay [4], 9.35% (active); in assay [5], 1% (active); in assay [6], 0.309% (active). Further, the growth is 15.5% in [7]; -0.607% (active) in [9]; 5.1% (active) in [10]; -1.25% (active) in assay [11]; 13.6% in assay [12]; 3.54% (active) in assay [13]. Also, the growth is 13.6% in assay [14]; -8.98% (active) in assay [15]; 17.8% in assay [16]; 24.1% in assay [17]; 20.2% in assay [18]; 16.7% in [19]. For the same compound, the growth in assay [20] is 23.5%.
